Experimental data as given in PubChem BioAssay (NCI).
About 83,000 compounds went through this panel and 20% of them were active in at least one assay; those are over-represented in the sample as a whole.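 Cells were grown in 96-well plates and exposed to the test compound at a single concentration for 48 hours; results are reported as percent growth, with values below 10 considered active.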 Values without a mark were called inactive. Calls of active or inactive are those of the source.

tested on: HS 578T breast; assay: NCI-60 one-dose screen, 48 h (100 = growth as untreated, 0 = no growth, -100 = all killed); settings: 10 µM unless noted
Procedure: Growth inhibition of the HS 578T human tumor cell line is measured as a screen for anti-cancer activity. Cells are grown in 96 well plates and exposed to the test compound for 48 hours. Compounds are tested at a single concentration, which is 10^-5 M for most compounds. The reported endpoint is percent growth (GI% or GIPRCNT), where numbers from 0 - 100% represent growth inhibition, and numbers from -100% - 0 represent cell death. For example, a value of 40 represents 60% growth inhibition. A value of 0 means no net growth occurred over the course of the experiment. A value of -40 indicates 40% of cells at the beginning of the experiment died by the end of the experiment. A value of -100 means all cells are dead at the end of the experiment.
NCI-60 Human Tumor Cell Lines Screen was performed using the standard one-dose NCI protocol, which is described in more detail at https://dtp.cancer.gov/discovery_development/nci-60/default.htm.
Compounds with GIPRCNT values below 10 were considered active. Activity score was based on GIPRCNT using the following formula: […]
Score is 0 for GIPRCNT values of 100 or above, 50 for GIPRCNT values of 0, and 100 for GIPRCNT values of -100.

Row | SMILES | growth
1 | CCN(CC)C(=O)C1CCN(C(=O)c2ccccc2)CC1 | 97%
2 | COc1cc(NC(C)CCCN2C(=O)c3ccccc3C2=O)c2nccc(C)c2c1OC (stereo not given) | 98.7%
3 | Cc1ncc(CO)c(C(=O)O)c1O | 102%
4 | COc1ccc(/C(Cl)=N/N=C(\Cl)c2cc(OC)c(OC)c(OC)c2)cc1OC(C)=O | 90.4%
5 | Cc1ccc2[nH]c3nc4cccnc4c(C)c3c2c1 | 93.2%
6 | Cn1cnc([N+](=O)[O-])c1N1c2ccncc2Sc2ccncc21 | 98.2%
7 | O=C(Nc1ccccc1Cl)c1c[nH]c(=O)c(-c2ccc(N3CCCOC4(CC4)C3)cc2)c1 | 87.3%
8 | OC[C@@H](O)C(O[C@@H]1O[C@H](CO)[C@H](O)[C@H](O)[C@H]1O)[C@H](O)[C@@H](O)CO (stereo not given in full) | 129%
9 | CCn1cc(C(=O)O)c(=O)c2cc(F)c(N3CCN(CC(=O)Nc4ccc(C(C)=O)cc4)CC3)cc21 | 101%
10 | Cc1cc[n+](CCCC[n+]2ccc(C)cc2)cc1 | 104%
11 | CS(=O)(=O)OCC(COS(C)(=O)=O)C(c1ccccc1)c1ccccc1 | 104%
12 | CC(C)CNCC(O)COc1ccc(C(C)(C)c2ccc(OCC(O)CNCC(C)C)cc2)cc1 (stereo not given) | 65.4%
13 | COc1ccc(/C=C/C(=O)/C=C(/C=C/c2ccc(OC)c(OC)c2OC)OB(F)F)c(OC)c1OC | 23.6%
14 | COc1ccc(-c2nnc(SCC(=O)Nc3ccc(C(=O)/C=C/c4ccc(OC)c(OC)c4)cc3)o2)cc1 | 93.4%
15 | CCOC(=O)c1noc2c1CCc1cn(Cc3cc(OC)cc(OC)c3)cc1-2 | 99.7%
16 | NS(=O)(=O)c1ccc(Nc2nc(O)c(/C=C3\C=Nc4ccccc43)s2)cc1 | 87.5%
17 | N#Cc1c(N)nc2c(c1N)C(c1ccc(Cl)cc1)C1=C(CCCC1=O)N2c1sc2c(c1C#N)CCCC2 (stereo not given) | 86.7%
18 | Cc1cccc(Cc2cnc(NC(=O)CCc3ccc(C)o3)s2)c1 | 27.6%
19 | CN1CCN(CC(O)COc2c(Br)c(Br)c(Br)c3c2OC(C)(C)C3)CC1 (stereo not given) | 55.5%
20 | CCc1c2cc(Cl)ccc2n2cc(Cc3ccccc3)[nH]c(=O)c12 | 87.4%

Row | SMILES | growth
21 | C=CC(=O)Nc1cccc(Nc2nc(Nc3ccc(OCCOC(F)F)cc3)ncc2F)c1 | 23.4%
22 | C=C1C(=O)O[C@H]2[C@H]1CC/C(COC(=O)c1ccccc1)=C\CC[C@@]1(C)O[C@@H]21 | 44%
23 | O=C(Cn1c2ccccc2c2ccncc21)N/N=C/c1c[nH]c2ccccc12 | 53.2%
24 | COc1cc2ncn3c(=O)c4c5c(sc4nc3c2cc1OC)CCCCC5 | 99.7%
25 | c1cncc(-c2nc3ccccc3[nH]2)c1 | 78.4%
26 | COc1cc(C(=O)NNC(=O)c2ccccc2C(=O)O)cc(OC)c1OC | 67.8%
27 | S=C=NP1(N=C=S)=NP(N=C=S)(N=C=S)=NP(N=C=S)(N=C=S)=NP(N=C=S)(N=C=S)=N1 (stereo not given) | 98.5%
28 | COc1ccccc1S(=O)(=O)Nc1ccc2c3c(cc(-c4ccoc4)nc13)C(=O)N2C | 56.2%
29 | CCCCNc1cc(C(=O)O)cc(S(N)(=O)=O)c1Oc1ccccc1 | 98.5%
30 | Cc1cc(O[C@@H]2O[C@@H](C)[C@H](O)[C@@H](O)[C@H]2O)c2c3c(c(O[C@@H]4O[C@@H](C)[C@H](O)[C@@H](O)[C@H]4O)cc2c1)C(=O)c1c(O)cccc1C3=O | -12.8% (active)
31 | COc1ccc(C[C@H](N)C(=O)N[C@@H]2[C@@H](CO)OC(n3cnc4c(N(C)C)ncnc43)[C@@H]2O)cc1 (stereo not given in full) | 11.8%
32 | COc1cc(-c2nc(N)n(CC(=O)Nc3ccc(/C(C)=N\O)cc3)n2)cc(OC)c1OC | 82.1%
33 | C=CC(=O)NC(=O)Nc1ccccc1Cl | 96.8%
34 | CCCC(=O)Oc1ccc(/C(=C(\C)c2ccc(Cl)cc2)c2ccc(OCCN(CC)CC)cc2)cc1 | -38.1% (active)
35 | C=C1C(=O)O[C@H]2[C@H]1CC/C(COC(=O)c1ccc(Br)cc1)=C\CC[C@@]1(C)O[C@@H]21 | 17.8%
36 | COc1cc(/C=C/C(=O)c2ccc(Oc3ncnc4ccccc34)cc2)cc(OC)c1OC | 97.1%
37 | CN(C)c1ccc2cc(-c3nc4ccccc4s3)c(N)nc2c1 | 91.9%
38 | Cc1ccc(-c2cn3cc([N+](=O)[O-])ccc3n2)cc1 | 97.1%
39 | COc1ccc(-c2cnc(-c3ccc(F)cc3)[nH]2)cc1 | 99.2%
40 | Cc1ccc(-c2nc3c(N=Nc4ccc(S(N)(=O)=O)cc4)c(N)nn3c(N)c2C#N)cc1 | 39.4%
